Screens from PubChem.
TEAD-YAP inh = TEAD-YAP interaction inhibition | HEK-TIYL cells, TEAD-Gal4/YAP UAS-luciferase luminescence | inhibition, % at 9.12 µM | 1.4% of 640,000 active; in the data active = inhibition above about 32%;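 note: 0% = median of test compound wells and 100% = reference inhibitor wells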
GPR151 ag = activators of human GPR151. PathHunter beta-arrestin GPR151 cells, luminescence. activation, % at 11.2 µM. Q8TDV0. 1% of 650,000 active; in the data active = activation above about 4.9%;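 note: 0% = median of compound wells and 100% = cells with positive control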
FBW7 activator = human FBW7 E3 ligase activation, primary screen | Q969H0 | AlphaScreen FBW7–phospho-cyclin E peptide binding, activator screen | normalized activity (activation), % at 26.1 µM | 0.13% of 650,000 active | AID 1259310; in the data active = normalized activity above about 1.9%;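 note: purified mutant Fbw7 with reduced substrate affinity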
Target sequence (Q969H0 whole entry, looked up): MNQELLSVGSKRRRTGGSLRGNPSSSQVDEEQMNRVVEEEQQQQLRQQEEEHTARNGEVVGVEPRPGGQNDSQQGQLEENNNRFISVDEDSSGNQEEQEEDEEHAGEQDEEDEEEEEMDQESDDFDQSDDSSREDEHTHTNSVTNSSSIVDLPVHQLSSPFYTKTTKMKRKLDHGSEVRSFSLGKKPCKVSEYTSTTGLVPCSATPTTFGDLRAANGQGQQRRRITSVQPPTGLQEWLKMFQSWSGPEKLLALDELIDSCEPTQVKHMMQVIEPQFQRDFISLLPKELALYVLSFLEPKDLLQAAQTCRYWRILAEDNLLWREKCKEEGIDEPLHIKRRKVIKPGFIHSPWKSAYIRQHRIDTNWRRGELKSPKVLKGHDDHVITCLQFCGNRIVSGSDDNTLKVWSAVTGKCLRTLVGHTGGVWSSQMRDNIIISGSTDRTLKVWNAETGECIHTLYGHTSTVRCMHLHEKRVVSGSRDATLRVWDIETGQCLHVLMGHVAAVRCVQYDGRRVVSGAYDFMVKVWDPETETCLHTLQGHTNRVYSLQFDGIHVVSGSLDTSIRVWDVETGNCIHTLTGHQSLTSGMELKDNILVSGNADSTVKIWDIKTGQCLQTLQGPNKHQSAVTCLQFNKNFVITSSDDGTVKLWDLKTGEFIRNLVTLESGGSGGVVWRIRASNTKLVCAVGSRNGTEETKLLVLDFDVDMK
MITF inh = human MITF inhibition, primary screen; inhibition, % at 2.6 µM; 0.91% of 650,000 active; O75030; AlphaScreen MITF homodimerization, bead proximity signal; AID 1259374; in the data active = inhibition above about 50%;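 note: 0% = vehicle wells with protein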
Numbers without * were called inactive. This is a sample that favours compounds with a hit; in the whole collection about 3.5% have one here.

SMILES	TEAD-YAP inh	GPR151 ag	FBW7 activator	MITF inh
O=C(Nc1onc2c1CCCC2)c1ccc2c(c1)OCO2	64.7*	-9.0	0.0	6.3
COc1cc(/C=C/c2ccc([N+](=O)[O-])cc2)ccc1O	-26.7	-1.7	0.4	6.1
COc1cc(Nc2nc(-c3cccc(C(C)=O)c3)nc3nc[nH]c23)cc(OC)c1OC	30.2	0.1	1.9*	10.0
COc1ccccc1-c1ccc(SCC(=O)Nc2cccc(C(C)=O)c2)nn1	9.8	-2.1	0.2	11.9
COc1ccc(OC)c(/C(C)=N/N=C(N)N)c1	2.2	-1.0	-0.2	-17.6
CC1(C)CC(=O)C2=C(C1)NC1=C(C(=O)CC(C)(C)C1)C2c1ccc(C#N)cc1	-0.7	0.6	0.1	-7.3
COCCCNC(=O)c1nn(-c2ccccc2OC)c(=O)c2ccccc12	-4.2	-0.9	-0.1	-2.7
COc1cc(NC(=O)NCC2(O)CCCC2)cc(OC)c1	-4.6	-0.9	0.7	-3.7
COc1ccc(CN2CCC(O)CC2)c(OC)c1	3.4	1.3	-0.1	31.9
Clc1ccc(-c2nn(-c3ccccc3)cc2C2CC(c3cccs3)=NN2c2ccccc2)cc1 (stereo unspecified)	8.2	2.4	0.0	5.4
Cc1cccc(-n2ncc3c(NC(C)(C)C)ncnc32)c1	82.4*	1.3	0.0	-3.1
CCC(=O)Nc1nc(C)c(-c2csc(Nc3ccc(NC(C)=O)cc3)n2)s1	43.8*	-1.5	-0.1	13.5
CC(C)C(=O)NC(c1ccccc1Cl)c1ccc2cccnc2c1O (stereo unspecified)	84.1*	1.2	-1.5	19.0
O=C(CCC1(Cc2ccco2)CCC(=O)N1)NCc1csc(Cc2ccccc2)n1 (stereo unspecified)	6.0	-0.3	0.2	-4.6
O=C(NCc1ccco1)c1cccn2c(=O)c3cc4ccccc4cc3nc12	-7.5	-1.3	-0.3	-5.1
CCCCOc1ccc(S(=O)(=O)n2cnc3cc(C)c(C)cc32)cc1	47.8*	-0.5	-0.2	-4.5
CC1=C(C(=O)Nc2ccc(C)cn2)C(c2cccs2)C2=C(CC(C)(C)CC2=O)N1 (stereo unspecified)	57.7*	-0.3	-0.1	-4.9
Cc1cc(Br)ccc1NC(=O)CN1C(=O)C2C3C=CC(C3)C2C1=O (stereo unspecified)	-0.2	-1.0	-0.1	-10.1
Oc1c(C(c2ccc(F)cc2)N2CCCC2)ccc2cccnc12 (stereo unspecified)	79.7*	-1.3	-1.9	10.9
O=C(COC(=O)c1ccc(OC(F)F)cc1)Nc1ccc2[nH]c(=O)[nH]c2c1	-0.3	1.9	-0.1	-6.5
COc1ccccc1C(NC(=O)c1cc(OC)c(OC)c(OC)c1)c1cc(Cl)c2cccnc2c1O (stereo unspecified)	0.8	1.4	-0.2	6.6
Cc1ccc(C(=O)CNC(=O)c2ccccc2)cc1	65.4*	-7.6	-0.1	3.9
O=C(Nc1ccc(F)c(F)c1)c1ccc(F)c(S(=O)(=O)N2CCCc3ccccc32)c1	43.1*	0.6	0.0	-14.1
Cc1nc(NC(C)c2ccccc2)cc(-c2ccccn2)n1 (stereo unspecified)	36.1*	-0.4	-0.1	25.9
O=C1NC(=O)C(=Cc2cccc(OS(=O)(=O)c3ccc(Cl)cc3)c2)C(=O)N1	-21.0	2.2	-0.7	-8.7
SMILES	TEAD-YAP inh	GPR151 ag	FBW7 activator	MITF inh
CC(=O)NC(CC(C)C)c1nnc2n1CCN(C(=O)CCc1ccc3c(c1)OCO3)CC2 (stereo unspecified)	4.3	-0.6	0.6	0.6
CC(=O)Nc1cc(NC(C)=O)cc(C(=O)Nc2nc3c(s2)CCCC3)c1	52.2*	1.2	-0.2	5.6
CCCNC(=O)c1cnc(-c2ccc(N3CCOCC3)nc2)s1	-0.4	0.0	0.1	1.1
Cc1nc(C)n(-c2ccc(Nc3cc(-c4[nH]ncc4-c4ccccc4)ccn3)cc2)n1	-1.0	0.3	0.0	3.6
CCN1C(=O)/C(=C/c2c(NCCOCCO)nc3c(C)cccn3c2=O)SC1=S	-9.8	-2.4	-0.1	8.0
CN(CCO)C1CCc2c(sc3ncn(CC4CCCCC4)c(=O)c23)C1 (stereo unspecified)	49.2*	0.4	-0.1	-6.7
O=C(Nc1ccc(-c2nc3cccnc3s2)cc1)C1CC1	74.7*	-4.1	0.1	9.9
COc1ccccc1NC(=O)Cc1nn(C)c(=O)c2ccccc12	35.6*	0.4	0.0	13.1
O=C(Nc1ccc(-c2ccc(NC(=O)c3ccc(Cl)cc3)cc2)cc1)c1ccc(Cl)cc1	-12.2	1.5	39.1*	-5.6
COc1ccccc1N=C/C(C(=O)C(F)(F)F)=C(\O)c1cccs1	49.5*	-2.3	1.2	13.0
COc1cc(C(=O)NN=C2CCC(c3ccccc3)CC2)cc(OC)c1OC (stereo unspecified)	60.6*	0.2	0.1	1.1
CCNc1nc2c(c(=O)n(C)c(=O)n2C)n1CCc1ccccc1	33.3*	1.2	0.2	2.8
O=C(COc1ccccc1Cl)Nc1cc([N+](=O)[O-])ccc1O	69.3*	-0.1	-0.3	-23.6
COc1cccc(NC(=O)c2sccc2S(=O)(=O)N(C)c2ccccc2)c1	-5.7	-1.3	0.0	-2.1
Cn1c(SCc2cc(=O)oc3cc(O)c(O)cc23)nc2ccccc21	-3.9	-3.0	0.2	42.5
Oc1ccc(Br)c2ccc(/C=C/c3ccccc3)nc12	-23.0	0.2	-0.3	12.5
CCC(C)n1c(SCc2ccccc2C)nc2ccsc2c1=O (stereo unspecified)	46.7*	0.6	0.1	-24.0
Cc1ccc(NC(=O)CSc2nc3ccccc3c(=O)n2NC(=O)c2ccc(F)cc2)cc1Cl	57.4*	-3.8	0.7	8.7
Cc1ccccc1NC(=O)c1cc(Cl)ccc1O	42.3*	-7.1	0.0	-22.5
CC1CCN(c2ccc3nc4ccccc4c(=O)n3n2)CC1	75.7*	-7.7	0.2	-3.8
COc1ccc(CCNc2nc(Nc3cnccn3)nc3c2ncn3-c2ccsc2)cc1	5.1	2.9	-0.1	2.6
COc1cccc(C(=O)Nc2ccc(OC(C)C)cc2)c1	74.8*	-9.6	-0.1	7.8
CCOc1ccc(-c2nnn(CC(C)=O)n2)cc1OCC	-52.5	0.1	-0.1	5.5
O=C(Nc1ccc2nc(NC(=O)c3ccccc3Cl)sc2c1)c1ccccc1Cl	48.6*	0.5	0.2	12.4
O=S(=O)(O)c1cc(O)c2cc(Nc3ccccc3)ccc2c1	12.4	1.1	-0.4	44.4
CCOc1ccc2nc(N3CCCCC3)sc2c1	53.3*	-6.3	0.0	3.2
c1ccc2[nH]c(-c3nc4ccccc4o3)nc2c1	83.9*	-11.0	-0.1	10.0
CCOC(=O)c1c(C)[nH]c(C)c1C(=O)CCl	71.1*	-0.8	0.1	6.5
Cc1ccc(S(=O)(=O)N2CCCCC2CCNC(=O)C(=O)NCc2cccnc2)cc1 (stereo unspecified)	36.3*	-0.5	0.6	2.2
